The whole screen tested about 370,000 compounds, of which about 3,100 (0.84%) were called active. The sample as a whole holds a higher share of actives than the screen did. Values without a mark were called inactive.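 The calls were made as follows: active = inhibition above the mean of compounds lying between control limits plus 3 SD, set per campaign (cut at about 8.5% in these data); inactive = the rest.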

The assay deals with Disintegrin and metalloproteinase domain-containing protein 17 (Homo sapiens) (UniProt P78536). Nature of the assay: ADAM17 inhibitors, primary screen, biochemical, QFRET (AID 720648).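 Also: 0% = DMSO-only wells as the low control.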 The note with it: recombinant ADAM17, EDANS/DABCYL FRET peptide cleavage; at 6.95 µM; hits give high values.
Chain of Disintegrin and metalloproteinase domain-containing protein 17 (Homo sapiens) (P78536 215-824 limits assumed): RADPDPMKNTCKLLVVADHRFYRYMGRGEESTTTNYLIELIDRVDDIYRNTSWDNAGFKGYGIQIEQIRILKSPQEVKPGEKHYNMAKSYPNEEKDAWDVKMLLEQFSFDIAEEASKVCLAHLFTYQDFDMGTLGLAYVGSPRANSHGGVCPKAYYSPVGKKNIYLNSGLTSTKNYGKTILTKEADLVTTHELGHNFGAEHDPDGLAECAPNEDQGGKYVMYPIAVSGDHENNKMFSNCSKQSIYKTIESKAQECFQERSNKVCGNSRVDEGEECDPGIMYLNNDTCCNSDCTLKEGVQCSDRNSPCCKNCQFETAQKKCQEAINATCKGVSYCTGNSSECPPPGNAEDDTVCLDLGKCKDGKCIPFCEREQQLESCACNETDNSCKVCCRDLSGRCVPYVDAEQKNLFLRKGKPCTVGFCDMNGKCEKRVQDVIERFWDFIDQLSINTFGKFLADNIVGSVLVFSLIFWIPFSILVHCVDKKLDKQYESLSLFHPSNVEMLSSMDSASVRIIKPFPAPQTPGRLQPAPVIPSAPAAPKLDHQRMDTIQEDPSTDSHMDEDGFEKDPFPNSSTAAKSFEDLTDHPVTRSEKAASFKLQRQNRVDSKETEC
As a reminder, the inhibition is the change of the read-out against control, counted positive when it falls. As for `O=S1(=O)c2ccc(Br)cc2OC[C@H](Cc2ccccc2)N1Cc1cn(Cc2ccccc2)nn1`, the inhibition was -10.2%.

On to `CCOC(=O)[C@]12CCCCC/C=C\1N(Cc1ccc(OC)cc1)C(=O)[C@H]2CC(=O)NCCCN1CCCC1=O`, for which the inhibition is 5.47%.

With `C[C@H](NC(=O)c1nc[nH]c1C(=O)NCC(=O)OC(C)(C)C)c1ccccc1`, the inhibition is -0.12%.

Consider `COC(=O)c1cccc(Cn2ccc3ccc(-c4ccc5ccn(C(=O)C6CCCCC6)c5c4)cc32)c1`, for which the inhibition is -4.69%.

Turning to `COc1ccc(Cn2cc(COC(=O)N(C)Cc3ccccc3)nn2)cc1`, the inhibition was -3.38%.

Take `Cc1cc(=O)[nH]c(SCC(=O)Nc2ccc(F)cc2F)n1`: the inhibition is 6.65%.

In the case of `O=C(CCCCCN1C(=O)C2C3C=CC(C3)C2C1=O)Nc1ccccn1` (stereo unspecified), the inhibition was 2.59%.

For the compound `C[C@@H]1CN([C@H](C)CO)C(=O)CCCn2nncc2CO[C@@H]1CN(C)C(=O)OCc1ccccc1`, the inhibition was -3.01%.

For the compound `COc1ccc(C(N)c2csc(NC(=O)Nc3cccc(C(F)(F)F)c3)n2)cc1` (stereo unspecified), the inhibition is 13.7% (active).

For the compound `CC(=O)Nc1ccc(OC[C@@H](O)CN2CCC(C(O)(c3ccccc3)c3ccccc3)CC2)cc1`, the inhibition is 2.29%.

`COc1ccc(CCNC(=O)C(=O)NCc2ccccc2C)cc1OC`: the inhibition is -2.04%.

Turning to `CCOc1ccc(Nc2nc(Cc3nnc(SCC(=O)NC4CCCC4)n3C)cs2)cc1`, the inhibition was -1.2%.

In the case of `CN1C(=O)C(CC(=O)Nc2ccccc2)S/C1=N/c1nccs1` (stereo unspecified), the inhibition was -3.53%.

As for `Clc1ccc(-n2c(SC/C=C/c3ccccc3)nnc2-c2ccco2)cc1`, the inhibition was 8.36%.

As for `Cc1ccc(S(=O)(=O)c2c(COC(=O)c3cccc(Cl)c3)c(-c3ccccc3)nn2C)cc1`, the inhibition is -0.5%.

Consider `COC(=O)CC1CCc2cc(C)cc(C(CC(C)C)NC(=O)[C@H](CC(C)C)NC(=O)OCc3ccccc3)c2O1` (stereo partly specified), for which the inhibition was -2.33%.

Consider `Cc1ccc(NC(=O)Nc2cc(C)nn2-c2ccccc2)cc1`, for which the inhibition was -1.4%.

`COC(=O)C[C@@H]1CC[C@H]2[C@@H](COc3ccc(NS(=O)(=O)CC(F)(F)F)cc3C(=O)N2C)O1`: the inhibition is -6.55%.

Turning to `CCOC(=O)c1csc(NC(=O)C2CCCN(S(=O)(=O)c3ccc(Cl)s3)C2)n1` (stereo unspecified), the inhibition is 1.07%.

On to `COc1ccccc1C(=O)NC(=S)NC12CC3CC(CC(C3)C1)C2`, for which the inhibition is -0.66%.

Take `Cc1cc(C)cc(OCC(=O)O/N=C(\N)Cc2ccc([N+](=O)[O-])cc2)c1`: the inhibition was 3.53%.

For the compound `COc1ccc(C(CCN(Cc2ccc(OC)c(OC)c2)C(=O)CCl)c2ccccc2)cc1` (stereo unspecified), the inhibition is 12.5% (active).

With `O=C(c1cccc(C(F)(F)F)c1)N1CC[C@H]2[C@H](CCCN2Cc2cc(F)cc(F)c2)C1`, the inhibition is -0.58%.

As to `COc1cc(/C=N/n2c(C)n[nH]c2=S)ccc1OCc1ccccc1`, the inhibition was 10.8% (active).

With `COC(=O)[C@]12C[C@H](CC(=O)NCCc3ccccc3OC)C(=O)N(Cc3ccco3)C1=C[C@H](C(C)C)O[C@@H]2C1CC1`, the inhibition was -2.62%.

As to `COc1ccc(C(=O)NN2C(=O)C3C(c4ccccc4)C=CC(c4ccccc4)C3C2=O)cc1` (stereo unspecified), the inhibition is 13.9% (active).

On to `CCOc1ccc(-c2n[nH]c(=S)n2/N=C/c2cc3c(cc2[N+](=O)[O-])OCO3)cc1`, for which the inhibition is -4.26%.

As for `CC(C)N(C(=O)[C@H]1C[C@H](CC(=O)NC(C)(C)C)C(=O)N2CCc3c([nH]c4ccc(Cl)cc34)[C@]12C)C(C)C`, the inhibition is 8.65% (active).

In the case of `O=C(NCc1ccccc1)C1=C[C@@H](c2ccc(C(F)(F)F)cc2)C[C@@H](OCc2ccc(CO)cc2)O1`, the inhibition is 10.7% (active).

`Cc1ccc(-n2c(SCC(=O)Nc3ccc(S(=O)(=O)Nc4nccs4)cc3)nnc2-c2ccccn2)cc1`: the inhibition was 2.5%.

Take `Cc1cc(NC(=O)CN2C(=O)NC(CCc3ccccc3)C2=O)no1` (stereo unspecified): the inhibition is -0.8%.

`C=CCC[C@@H](Cc1ccc(F)cc1)C(=O)OC[C@H](Cc1c[nH]c2ccccc12)NC(=O)[C@@H](CC=C)CC(=O)N(CCO)Cc1ccccc1`: the inhibition was 20.9% (active).

Take `O=C(CSc1nnc(COc2ccccc2)n1Cc1ccco1)c1ccc2ccccc2c1`: the inhibition is 8.38%.

For the compound `O=C1CC[C@@H](COc2ccc3[nH]cc(-c4ccccc4)c3c2-c2ccccc2)N1`, the inhibition is -1.86%.

For the compound `COc1ccc(C(=O)C2CCCN(C(=O)c3ccc(OC)o3)C2)c(C)c1` (stereo unspecified), the inhibition is -0.93%.

`CCC(CO)Nc1cccc2c1S(=O)(=O)N(Cc1cn(Cc3ccccc3C(F)(F)F)nn1)Cc1ccccc1O2` (stereo unspecified): the inhibition is -3.41%.

`O=C(CSc1nnc(Nc2ccccc2)s1)Nc1cccnc1Cl`: the inhibition was 8.69% (active).

Consider `Cc1ccc(OCc2nnc(SC/C=C/c3ccccc3)n2Cc2ccco2)cc1`, for which the inhibition was 10.7% (active).

Take `Cc1ccc(OCCOCCOc2ccc(Br)cc2/C=N\NC(=O)c2ccncc2)cc1`: the inhibition is 10% (active).

Take `CN(C)c1ccc(NC(=S)N(CCc2ccccc2)C2CC(=O)N(c3c(Cl)cccc3Cl)C2=O)cc1` (stereo unspecified): the inhibition is 2.09%.

Take `O=S1(=O)c2c(NCc3ccco3)cccc2Oc2ccccc2CN1Cc1cn(Cc2cccc(C(F)(F)F)c2)nn1`: the inhibition is -1.67%.

Turning to `Cc1ccccc1OS(=O)(=O)c1cccc([N+](=O)[O-])c1`, the inhibition is 3.53%.

For `O=c1c(-c2ccc(Cl)cc2)[n+]([O-])c2ccccc2n1OCc1nc2ccccc2[nH]1`, the inhibition is -12.2%.

Regarding `CCOC(=O)N1CCN(C(=O)C[C@H]2C[C@@]3(C(=O)OC)C(=C[C@H](C(C)(C)C)O[C@@H]3C)N(Cc3ccc(Cl)cc3Cl)C2=O)CC1`, the inhibition is 2.67%.

As for `COc1ccccc1CCNC(=O)C1CCN(c2nc(C)cc(C)n2)CC1`, the inhibition is -1.54%.

Regarding `CCOC(=O)[C@]12CCCC3=C1N(CCC3)C(=O)[C@@H](CC(=O)NCC13CC4CC(CC(C4)C1)C3)C2`, the inhibition is 0.7%.

Turning to `COC(=O)[C@]12C[C@H](CC(=O)NCc3ccccc3)C(=O)N(CCc3ccc(OC)c(OC)c3)C1=C[C@H](C(C)(C)C)O[C@@H]2C`, the inhibition is 7.1%.

Consider `COc1ccc(Cn2ccc3ccc(-c4ccc5ccn(Cc6ccccc6C)c5c4)cc32)cc1`, for which the inhibition was -14.6%.

With `CC(CCN1CCC(C(O)(c2ccccc2)c2ccccc2)CC1)Oc1ccc([N+](=O)[O-])cc1Cl` (stereo unspecified), the inhibition is 6.8%.

For the compound `COP(=O)(O)CNC(=O)OCc1ccccc1`, the inhibition was 1.95%.

Turning to `C=C(C)COc1ccc(-c2n[nH]c(C)c2-c2ccccc2)c(O)c1`, the inhibition is 10.9% (active).

For `CCC(=O)OCCCN1C(=O)CCC12CCC(c1ccccc1)CC2` (stereo unspecified), the inhibition was 0.25%.

As for `CCCCCCN1C[C@@H](O)[C@H](n2cc(COC(=O)c3ccccc3)nn2)C[C@@H]1c1ccc(Cl)cc1`, the inhibition is -1.65%.

Take `COc1cccc(CNc2ncc(-c3ccccc3)n2C)c1`: the inhibition is 5.33%.

`Clc1ccc(C(Cn2ccnc2)OCc2ccsc2Cl)c(Cl)c1` (stereo unspecified): the inhibition is 8.72% (active).

`COc1ccc(-c2ccc(CN3C(CC(C)C)C(=O)N(Cc4cn(CC5CCCCC5)nn4)CCS3(=O)=O)cc2)cn1` (stereo unspecified): the inhibition was 3.81%.

For `CC1(Cc2cccc(C#N)c2)C(=O)Nc2ccc(-c3cccc(C(F)(F)F)c3)cc21` (stereo unspecified), the inhibition is 11.2% (active).

Consider `Cc1cc(C(=O)NN=C/C=C/c2ccco2)n[nH]1`, for which the inhibition is -5.03%.

For the compound `COc1ccc(Cn2cc(CN3[C@@H](CC(C)C)COc4cc(Br)ccc4S3(=O)=O)nn2)cc1`, the inhibition is 1.7%.

For `COc1ccc(C2(CNC(=O)Cc3ccc(OC)c(OC)c3)CCCC2)cc1`, the inhibition is 0.4%.

Regarding `Cn1c(Nc2ccccc2)cc(=O)n(C)c1=O`, the inhibition is -0.84%.

Consider `CCOC(=O)c1c(Cc2ccc(Cl)cc2)c[nH]c1C`, for which the inhibition is 11.1% (active).

With `CC1(C(=O)NCc2ccc3c(c2)OCO3)CCN1C(=O)Cc1cccc2ccccc12` (stereo unspecified), the inhibition was -3.18%.

For `O=S(=O)(Nc1ccc(Oc2ncccn2)c(Cl)c1)c1ccc(F)cc1`, the inhibition was -3.11%.

With `N/C(Cc1ccc([N+](=O)[O-])cc1)=N\OC(=O)COc1ccc2ccccc2c1`, the inhibition is 10.8% (active).

As to `N#Cc1nc(Cc2cccc3ccccc23)oc1NCc1ccc2c(c1)OCO2`, the inhibition was 9.51% (active).

With `COC(=O)C1CN(CC(C)C)CCS(=O)(=O)N1Cc1ccc(C)cc1` (stereo unspecified), the inhibition was -8.74%.

As to `Cc1ccc(OCCOc2cccc(/C=N/NC(N)=O)c2)cc1`, the inhibition is -1.45%.

As to `COc1ccc(C(=O)NC2CC(C)(C)NC(C)(C)C2)cc1OC`, the inhibition was -2.12%.

As to `Cc1nc2ccc(C(=O)N3CCN(C(=O)C(C)(C)C)CC3)cc2n1C1CCCC1`, the inhibition was 3.54%.

As to `COc1ccc(C(c2nnnn2C2CCCC2)N2CCN(C/C=C/c3ccccc3)CC2)cc1` (stereo unspecified), the inhibition was -1.95%.

As for `Cc1ccc(-n2c(SCC(=O)Nc3ccc(S(=O)(=O)Nc4nccs4)cc3)nnc2-c2cccnc2)cc1`, the inhibition was 5.12%.

For `COc1ccc(C(=O)Nc2ccc3nc(N4CCCCC4)cc(C)c3c2)cc1OC`, the inhibition is -7.57%.

As for `O=C(Cc1ncc(C(F)(F)F)cc1Cl)Nc1cccc(Br)c1`, the inhibition is 10.2% (active).

Consider `CC(CCN1CCC(C(O)(c2ccccc2)c2ccccc2)CC1)Oc1ccc(C(F)(F)F)cc1` (stereo unspecified), for which the inhibition is 3.8%.

Consider `CCN(CC)C(=O)CC[C@@H]1CC[C@]2(CCCN(S(=O)(=O)C3CCCCC3)C2)O1`, for which the inhibition is -0.83%.

Take `Cc1ccc(C(=O)NC23CC4CC(CC(C4)C2)C3)c(Cl)c1`: the inhibition is -1.94%.

Take `O=C(COC(=O)C1(c2ccc(F)cc2)CCCC1)N1CCNC1=O`: the inhibition is -6.77%.

Take `O=C(CSc1nnc(-c2cccs2)n1Cc1ccco1)c1ccc2c(c1)OCO2`: the inhibition is 1.24%.

In the case of `Cc1cccc([C@@H]2[C@@H]3C(=O)N(Cc4ccccc4)C(=O)[C@@H]3[C@]3(Cc4ccc(Cl)cc4)C(=O)N(c4cccc(Cl)c4)C(=O)N23)c1`, the inhibition was 1.28%.

As to `O=C(NCc1ccco1)C1CCCN(S(=O)(=O)c2ccc(Cl)s2)C1` (stereo unspecified), the inhibition is -1.38%.

With `Cc1ccc(S(=O)(=O)N(C)CC(=O)NCCc2c[nH]c3ccccc23)cc1`, the inhibition was 0.52%.

Take `CC1Cc2ccccc2N1S(=O)(=O)c1cccc(C(=O)NCC(c2ccco2)N2CCCC2)c1` (stereo unspecified): the inhibition is -2.28%.

Consider `COC(=O)C12C=C3CC(c4ccccc4)=C3C(=O)N1Cc1[nH]c3ccccc3c1C2` (stereo unspecified), for which the inhibition was -5.87%.

Regarding `Cc1ccccc1CS(=O)(=O)Cc1ccc(C(=O)Nc2ccc(Cl)cc2)o1`, the inhibition was -7.43%.

For the compound `CCOC(=O)[C@@]12CN(C(=O)OC(C)(C)C)CC=C1N(Cc1ccc(OC)cc1)C(=O)[C@H]2CC(=O)NCc1ccc(OC)c(OC)c1`, the inhibition is 1.15%.
